# ATXN2 expr inh – Primary qHTS for Inhibitors of ATXN expression; Potency, µM (titrated, usually from 57 µM), usual class: inhibitors; hit rate 0.72% among 360,000; HEK-293 ATXN2-luciferase reporter, luminescence, 24 h; also: nearly all actives have a fitted effect of over 55% in size
#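 qHTS (up to 57 uM final) was run with 24 h compound exposure of reporter cells at 37 °C. Each well was multiplexed: SteadyGlo luminescence measured ATXN2-luciferase expression after a fluorogenic Gly-Phe-AFC viability readout (25 uM final).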
# HepG2 viability – qHTS for Inhibitors of TGF-b: Cytotox Counterscreen | HepG2 CAGA-GFP viability, ATP luminescence, 18 h | Potency, µM (doses to about 46.1 µM), most hits filed as cytotoxic | hit rate 0.76% among 410,000
#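 HepG2 CAGA-GFP cells (1000/well, DMEM with 1% FBS) received compound, then TGF-beta at 500 pg/mL final, and were incubated 18 hours at 37 degrees C. Viability was read by CellTiter-Glo luminescence. Media-only wells were set as complete cell-killing and DMSO as no toxicity.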
# S2 tox – Viability Counterscreen for Primary qHTS for Inhibitors of ATXN expression. S2 cells (HEK-293 line with an ATXN2-luciferase reporter) viability, CellTiter-Fluor protease fluorescence, 24 h. Potency, µM (doses to about 56.7 µM), hits mostly cytotoxic. hit rate 0.49% among 400,000. AID 651635, 2014; also: nearly all actives have a fitted effect of over 40% in size
# D3 antag – qHTS of D3 Dopamine Receptor Antagonist: qHTS | D(3) dopamine receptor (Homo sapiens), P35462 | AID 652054, 2013 | hit rate 2.5% among 360,000 | D3R cells, DiscoveRx beta-arrestin luminescence, antagonist mode; hits give low values | max response, negative = inhibition, %; in the data active = max response below about -50%; inconclusive = no clear call, values can overlap the other calls
# Target sequence (P35462 whole entry, looked up): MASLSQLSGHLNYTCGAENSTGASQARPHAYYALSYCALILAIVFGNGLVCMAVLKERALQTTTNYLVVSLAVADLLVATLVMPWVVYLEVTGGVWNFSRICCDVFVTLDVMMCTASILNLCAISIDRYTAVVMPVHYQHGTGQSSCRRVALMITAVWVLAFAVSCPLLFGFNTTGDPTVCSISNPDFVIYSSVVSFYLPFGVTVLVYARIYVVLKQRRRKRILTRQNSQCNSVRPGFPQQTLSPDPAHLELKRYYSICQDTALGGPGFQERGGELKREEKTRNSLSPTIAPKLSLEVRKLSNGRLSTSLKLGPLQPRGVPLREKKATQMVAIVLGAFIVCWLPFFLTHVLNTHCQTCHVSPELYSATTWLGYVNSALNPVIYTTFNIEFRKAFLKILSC
#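 Cells expressing the human receptor were seeded at 1500 cells/well, incubated overnight at 37 degrees C in 5% CO2, then exposed to library compounds with dopamine controls for 90 minutes at 37 degrees C before luminescent detection.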
# D3 ag – qHTS of D3 Dopamine Receptor Agonist: qHTS; D(3) dopamine receptor (Homo sapiens), P35462; D3R DiscoveRx beta-arrestin cells, luminescence, 90 min; max activation, %; hit rate 0.58% among 410,000; AID 652048, 2013; in the data active = max activation above about 30%
#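 Agonist mode: compounds and dopamine controls were applied to plated cells for 90 min at 37 degrees C after an overnight attachment at 1500 cells/well. Luminescent read-out followed 30 - 60 minutes at room temperature with DiscoveRx detection reagent.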
# TGFb SMAD3 inh – qHTS for Inhibitors of TGF-b; AID 588855, 2011; hit rate 1.2% among 410,000; Potency, µM (highest dose often 46.1 µM), hits mostly inhibitors; HepG2 CAGA-GFP TGF-b/SMAD3 reporter, GFP fluorescence, 18 h; TGF-beta stimulated, 500 pg/mL final; also: nearly all actives have a fitted effect of over 65% in size
#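 Read-out: total well GFP (ex488/em500-530) summed from mean per-cell fluorescence. Cells: HEPG2 CAGA-GFP, 1% FBS DMEM, 18 h at 37 degrees C with 500 pg/mL final TGF-beta. Unstimulated wells served as the full-inhibition control; stimulated DMSO wells = 0%.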
# Numbers stand for hits; i = inactive; ? = inconclusive; nt = not tested or not shown; ! = not active in a repeat; [ ] = dose if it differs, or a comment. Compounds with a hit are over-represented: about 4.8% of the library has one in this group of screens. Unless noted, calls follow the shape of the dose curve; as a rule, active = well fitted curve in the direction sought with a large enough effect; inconclusive = small, poorly fitted or top-dose-only effect, or another doubt; inactive = no such curve, though single readings can be large; an effect the other way counts as inactive or inconclusive.
SMILES,ATXN2 expr inh,HepG2 viability,S2 tox,D3 antag,D3 ag,TGFb SMAD3 inh
CC1CCN(C(=O)c2ccc3c(c2NCCO)C(=O)c2ccccc2C3=O)CC1,i,i,?,?,i,?
COc1ccc(-n2nnnc2C(c2cc3ccccc3o2)N2CCN(C/C=C/c3ccccc3)CC2)cc1 (stereo not given),i,i,?,-98,i,i
COc1cc(C(C)C)c(Oc2cnc(NC(CO)CO)nc2N)cc1I,24.3µM,nt,nt,nt,nt,nt
O=C(NCC1(N2CCOCC2)CCCC1)c1cnn(-c2nccc(-c3cccs3)n2)c1C1CC1,nt,nt,i,nt,nt,nt
COC(=O)CCC(=O)NC(=S)Nc1sc(C)c(C)c1C(N)=O,i,i,?,?,i,11µM
COc1ccc(CN2CC[C@H]3C=CCc4cccc(c43)C2)cc1,i,i,?,-102.5,i,i
O=S(=O)(c1ccc2nc(SCc3cccc(Cl)c3)[nH]c2c1)N1CCOCC1,i,nt,i,i,i,i
O=C(NCc1ccncc1)c1cc(-c2ccc(Cl)cc2)oc1C(F)(F)F,nt,i,?,i,i,?
Cc1cc(C)c(NC(=O)c2ccc(CN3CCc4ccccc4C3)cc2)c(C)c1,i,i,i,-53,i,?
O=C(COC(=O)Cc1ccccc1F)Nc1ccc(F)cc1F,i,3.5µM,i,i,i,i
CCC1(C2CCN(C(=O)c3cc(F)ccc3F)CC2)NC(=O)N(CCc2scnc2C)C1=O (stereo not given),nt,nt,i,nt,nt,nt
CCOC(=O)c1nc2sc(C)c(C)c2c(=O)[nH]1,i,i,i,i,i,i
COc1cccc(OCCNCc2ccccc2)c1,i,i,i,-79,i,i
COc1cc(O)ccc1/C=N/NC(=O)c1ccc([N+](=O)[O-])cc1,i,i,i,i,i,i
Cc1ccccc1OCC(O)CN1CCC(C)CC1 (stereo not given),i[11.3 µM],i,i,-60,i,i
CCCCn1nnnc1C(c1cc2ccccc2o1)N1CCN(C/C=C/c2ccccc2)CC1 (stereo not given),i,i,?,-72,i,?
COc1ccc(O)c(C(=O)N2CCC3(CC2)c2ccccc2[C@@H](NC(=O)c2ccccn2)[C@@H]3OC)c1,nt,nt,i,nt,nt,nt
O=S1(=O)N[C@@H](Cc2ccccc2)COc2cc(N3CCN(Cc4ccccc4F)CC3)ccc21,i,nt,i,i,i,nt
CCN(CC)C(=S)SSC(=S)N(CC)CC,?,i,71µM!,i,i,?
CC1CCCCC1NC(=O)COC(=O)c1ccc([N+](=O)[O-])o1 (stereo not given),i,i,i,i,i,i
CCOc1ccc(OCCOCCN2CCc3ccccc3C2)cc1,nt,i,nt,-58.0,i,i
CCc1nnc(SCC(=O)Nc2cc(Cl)c(OC)cc2OC)c2cc3oc(C)cc3n12,nt,i,nt,nt,i,i
O=C(Nc1ccc(S(=O)(=O)Nc2ccccc2)cc1)C1COc2ccccc2O1 (stereo not given),i,i,i,i,i,13µM
CNC(=O)CSc1nnc(NC(=O)Nc2ccccc2)s1,nt,i,nt,nt,i,i
Cc1ccc2nc(Cl)c(/C=C/C(=O)c3ccco3)cc2c1,i,i,i,i,i,13µM
SMILES,ATXN2 expr inh,HepG2 viability,S2 tox,D3 antag,D3 ag,TGFb SMAD3 inh
CC(=O)OCC(=O)[C@@]12N=C(C)O[C@H]1C[C@H]1[C@@H]3CCC4=CC(=O)C=C[C@]4(C)[C@@H]3[C@@H](O)C[C@@]12C,i,nt,nt,nt,nt,nt
COc1cc(OC)c(/C=C/c2cc[n+](C)c3ccccc23)c(OC)c1,nt,i,nt,nt,nt,?
O=C1c2cccc3cccc(c23)C(=O)N1OS(=O)(=O)c1ccc(Cl)cc1,i,i,i,i,i,i
CCN1C(C(=O)c2ccccc2)=C(OC(=O)C(C)C)c2ccccc2S1(=O)=O,i,i,i,nt,i,11µM
O=C(CNC(=O)c1ccccc1)N/N=C/c1ccc([N+](=O)[O-])s1,?,14µM,?,i,i,11µM
CC(C)N=C(NC#N)SCc1ccccc1F,i,i,i,i,i,i
O=C(c1ccco1)N1CCCN(C(=O)c2ccco2)CC1,i,i,i,i,i,i
CSc1ccc(/C=N/Nc2cccc(C(=O)O)c2)cc1,i,i,i,i,i,i
O=C(CN1CCc2ccccc2C1)Nc1ccccc1N1CCCCCC1,?,i,i,-54,i,?
Cn1cccc1Cc1nnc(SCC(=O)Nc2ccc3c(c2)OCCO3)n1-c1ccc(F)cc1,i,i,i,i,i,i
O=C(Cn1c(=O)nc(-c2ccccc2)c2cc(Cl)ccc21)NCc1ccccc1,nt,i,nt,nt,32,i
CCOC(=O)C1(C)CCCN(C(=O)c2ccc(-c3ccccc3)cc2)C1 (stereo not given),i,i,i,i,i,i
Clc1cccc(-c2nnc(CN3CCN(c4ccccn4)CC3)o2)c1,i,i,i,nt,95,i
Cc1ccc(S(=O)(=O)Cc2ccc(C(=O)N3CCN(c4cc(C)ccc4C)CC3)o2)cc1,i,i,i,i,i,i
COc1ccccc1/C=C/c1nc2ccccc2[nH]1,nt,8.9µM,nt,nt,nt,i
O=C1C[C@H]2C=CCc3cccc(c32)CN1Cc1ccc(Cl)cc1,nt,i,nt,nt,nt,10µM
Cc1cc(N/N=C/c2ccc(N(C)C)cc2)c2ccccc2n1,nt,i,i,i,i,i
OC1(c2ccc(Cl)c(Cl)c2)C[n+]2ccccc2N1Cc1ccccc1 (stereo not given),35.5µM,i,nt,i,i,?
COC(=O)c1[nH]c2cc(OC)ccc2c1NC(=O)CCN1CCN(c2ccccc2)CC1,i,i,i,-76,i,i
COc1ccc(N2C(=O)/C(=C\c3ccco3)N=C2SCC(=O)NC(C)(C)C)cc1Cl,i,i,i,i,i,i
CN(C(=O)CSc1nncn1-c1ccccc1)C1CCS(=O)(=O)C1 (stereo not given),i,i,i,-54,i,i
COc1ccccc1N1CCN(C(=O)Cn2ncc3ccsc3c2=O)CC1,i,i,i,nt,i,i
CN=Cc1sc2ccccc2c1O,i,i,?,i,i,i
COCCCNC(=O)CN1C(=O)c2c(c3ccccc3n2C)C1c1ccc(OC)cc1 (stereo not given),nt,i,nt,nt,i,i
